This is part of a sample that, as a whole, favours compounds with a hit. Of some 83,000 tested, about 20% had one in any assay.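 Growth was measured after 48 h exposure to one concentration of compound in 96-well plates. Values under 10 count as active.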 A number with no mark means an inactive call. The source made the active and inactive calls.

Results on 37 compounds are retold here after PubChem BioAssay (NCI).

One assay concerns SR leukemia. Description: NCI-60 one-dose screen, 48 h (100 = growth as untreated, 0 = no growth, -100 = all killed). Particulars: 10 µM unless noted.
For the compound `O=C(CCCCCCSc1nc(-c2ccc(Cl)cc2)cc(-c2ccc(Cl)cc2)n1)NO`, the growth was 5.47% (active).

For `O=C1CC(C(F)(F)F)Cc2nc3ccc(Br)cc3cc21` (centres undefined), the growth is 75.2%.

With `COc1ccc(C2NC(=O)C(C#N)c3c2sc2c(F)cccc32)cc1` (centres undefined), the growth is 22.2%.

In the case of `CCCCCn1sc(=O)n(Cc2ccc(CNC(=O)OCc3ccc4cccc(O)c4n3)cc2)c1=O`, the growth was 4.06% (active).

Consider `O=[N+]([O-])c1cccc(N=NNc2cccc([N+](=O)[O-])c2)c1`, for which the growth is 95.1%.

As to `CCN(CC)CCCOc1ccc2c(c1)O/C(=C\c1cccc(OC)c1)C2=O`, the growth was 63.3%.

Regarding `O=C(OCc1ccc2c(Cl)cc(Cl)c(O)c2n1)N1CCNCC1`, the growth is 14.5%.

Take `C=CCCCCOc1ccccc1-c1cnc(OCCCCC=C)n1C`: the growth is 30.7%.

Take `CSc1nc(=S)c2nc(SC)n(-c3ccccc3)c2[nH]1`: the growth is 104%.

On to `CC1Cc2c(Cl)ncnc2N(C)c2ccc(O)cc21` (centres undefined), for which the growth is 90.3%.

`Nc1nc(Nc2ccccc2)c2ncn(Cc3ccc4c(c3)OCO4)c2n1`: the growth was 13.6%.

As to `COc1ccc(-c2cc(-c3ccc(Cl)cc3)nc(SCCCCCCC(=O)NO)n2)cc1`, the growth is 4.61% (active).

As for `COc1ccc(C(=O)CSc2nccc(Nc3ccc(C(=O)O)cc3)n2)cc1`, the growth is 91.4%.

As to `CC1(C)OC2[C@@H](CNC(=O)NC(=O)NC(=O)CI)O[C@@H](n3cnc4c(NC(=O)Nc5ccccc5)ncnc43)[C@H]2O1` (some centres undefined), the growth was -50.8% (active).

Regarding `Cn1cc(-c2noc(-c3cn(C)c4ncc(F)cc34)n2)c2cc(Cl)ccc21`, the growth is 34.5%.

In the case of `COCCCNc1nc(NC(=O)c2cc(Br)cc(C(F)(F)F)c2)cc(-c2cccnc2)n1`, the growth is 83.4%.

Consider `O=C(NCCCNC(=O)OCc1ccc2cccc(O)c2n1)OCc1ccc2cccc(O)c2n1`, for which the growth is 12.1%.

Turning to `COc1cccc(-c2[nH]c(=S)ncc2C(=O)c2ccccc2)c1`, the growth is 28.3%.

On to `CCN(CCO)CCC(=O)c1ccc([N+](=O)[O-])cc1`, for which the growth is 107%.

On to `Cc1ccc(N)c(O)c1`, for which the growth is 112%.

In the case of `CC(C)C1=NOC(=O)C1=Cc1cn(-c2ccccc2)nc1-c1ccc(Br)cc1`, the growth was -23.1% (active).

As to `Cc1cc[n+](CCCCCCCCCC[n+]2ccc(C)cc2)cc1`, the growth is 98.9%.

On to `C[C@@H](NC(=O)[C@@H](CC(=O)N1CCC(N2CCCCC2)CC1)N1C(=O)[C@@H](N2C(=O)OC[C@@H]2c2ccccc2)[C@H]1/C=C/c1cccc(Cl)c1)c1ccccc1`, for which the growth was -22.4% (active).

In the case of `C/C=C/C1OC23CCCCC2C(C#N)(C(=N)O3)C1(C#N)C#N` (centres undefined), the growth was 49.1%.

Take `CCCOc1ccc(-c2nc(-c3ccc(N)cc3)cs2)cc1`: the growth was 73.9%.

As to `Cc1ccccc1OC(=O)c1cccc(Cl)c1`, the growth is 97.3%.

With `CC(C)c1ccc(C(=O)Nc2nc3ccc(O)cc3s2)cc1`, the growth was 17.1%.

Turning to `COc1cc(-c2nc(SCCC(C)C)nc(Nc3ccc(S(N)(=O)=O)cc3)c2C#N)cc(OC)c1OC`, the growth is -18.5% (active).

Consider `O=C(CSc1nc2ccc([N+](=O)[O-])cc2[nH]1)Nc1cccc(Cl)c1`, for which the growth was 12.7%.

Take `COc1ccc2nc3cc(Cl)ccc3c(Nc3ccc(O)cc3)c2c1`: the growth was -22.2% (active).

In the case of `O=C(OCc1ccc2c(Cl)cc(Cl)c(O)c2n1)N1CCN(C(=O)c2cc3cc(F)ccc3[nH]2)CC1`, the growth is 16.7%.

Turning to `COc1ccc(C(C(=O)O)c2ccc(OC)cc2)cc1`, the growth was 106%.

Turning to `O=C1COCCN1c1ccc(NCc2cn(Cc3ccc(F)cc3)c3ccccc23)cc1`, the growth was 94.4%.

As to `O=C(Nc1cc(-c2cccnc2)nc(NCCCN2CCOCC2)n1)c1cc(Br)cc(C(F)(F)F)c1`, the growth was 4.25% (active).

For `CS(=O)(=O)c1cccnn1`, the growth was 167%.

Consider `C[C@]12CCc3c(ccc4cc(O)ccc34)[C@@H]1CC[C@H]2O`, for which the growth is 74.3%.

Take `CN(Cc1cccc(C(F)(F)F)c1)C(=O)[C@@H](CC(=O)N1CCC(N2CCCCC2)CC1)N1C(=O)[C@@H](N2C(=O)OC[C@@H]2c2ccccc2)[C@H]1/C=C/c1ccccc1`: the growth is 54.3%.

The subject of the next assay is RPMI-8226 leukemia. The assay is described as above. The note with it: 10 µM unless noted.
In the case of `O=C(CCCCCCSc1nc(-c2ccc(Cl)cc2)cc(-c2ccc(Cl)cc2)n1)NO`, the growth is 34.9%.

Regarding `O=C1CC(C(F)(F)F)Cc2nc3ccc(Br)cc3cc21` (centres undefined), the growth is 77.5%.

Regarding `COc1ccc(C2NC(=O)C(C#N)c3c2sc2c(F)cccc32)cc1` (centres undefined), the growth is 63.2%.

Regarding `CCCCCn1sc(=O)n(Cc2ccc(CNC(=O)OCc3ccc4cccc(O)c4n3)cc2)c1=O`, the growth is -14.6% (active).

On to `O=[N+]([O-])c1cccc(N=NNc2cccc([N+](=O)[O-])c2)c1`, for which the growth is 86%.

Take `CCN(CC)CCCOc1ccc2c(c1)O/C(=C\c1cccc(OC)c1)C2=O`: the growth was 96.2%.

As to `O=C(OCc1ccc2c(Cl)cc(Cl)c(O)c2n1)N1CCNCC1`, the growth was 44.2%.

On to `C=CCCCCOc1ccccc1-c1cnc(OCCCCC=C)n1C`, for which the growth was 80.8%.

For the compound `CSc1nc(=S)c2nc(SC)n(-c3ccccc3)c2[nH]1`, the growth is 90.7%.

Regarding `CC1Cc2c(Cl)ncnc2N(C)c2ccc(O)cc21` (centres undefined), the growth was 68.5%.

Regarding `Nc1nc(Nc2ccccc2)c2ncn(Cc3ccc4c(c3)OCO4)c2n1`, the growth was 30.6%.

On to `COc1ccc(-c2cc(-c3ccc(Cl)cc3)nc(SCCCCCCC(=O)NO)n2)cc1`, for which the growth is 26.5%.

As for `COc1ccc(C(=O)CSc2nccc(Nc3ccc(C(=O)O)cc3)n2)cc1`, the growth is 109%.

As to `CC1(C)OC2[C@@H](CNC(=O)NC(=O)NC(=O)CI)O[C@@H](n3cnc4c(NC(=O)Nc5ccccc5)ncnc43)[C@H]2O1` (some centres undefined), the growth is 64.2%.

Take `Cn1cc(-c2noc(-c3cn(C)c4ncc(F)cc34)n2)c2cc(Cl)ccc21`: the growth is 67%.

Regarding `COCCCNc1nc(NC(=O)c2cc(Br)cc(C(F)(F)F)c2)cc(-c2cccnc2)n1`, the growth is 65.6%.

With `O=C(NCCCNC(=O)OCc1ccc2cccc(O)c2n1)OCc1ccc2cccc(O)c2n1`, the growth is 18.4%.

Take `COc1cccc(-c2[nH]c(=S)ncc2C(=O)c2ccccc2)c1`: the growth was 113%.

For the compound `CCN(CCO)CCC(=O)c1ccc([N+](=O)[O-])cc1`, the growth was 104%.

Regarding `Cc1ccc(N)c(O)c1`, the growth is 61.9%.

Take `CC(C)C1=NOC(=O)C1=Cc1cn(-c2ccccc2)nc1-c1ccc(Br)cc1`: the growth is -29.6% (active).

For `Cc1cc[n+](CCCCCCCCCC[n+]2ccc(C)cc2)cc1`, the growth was 102%.

On to `C[C@@H](NC(=O)[C@@H](CC(=O)N1CCC(N2CCCCC2)CC1)N1C(=O)[C@@H](N2C(=O)OC[C@@H]2c2ccccc2)[C@H]1/C=C/c1cccc(Cl)c1)c1ccccc1`, for which the growth is 54.7%.

Regarding `C/C=C/C1OC23CCCCC2C(C#N)(C(=N)O3)C1(C#N)C#N` (centres undefined), the growth is 98.8%.

Regarding `CCCOc1ccc(-c2nc(-c3ccc(N)cc3)cs2)cc1`, the growth was 96.6%.

On to `Cc1ccccc1OC(=O)c1cccc(Cl)c1`, for which the growth is 98.8%.

As to `CC(C)c1ccc(C(=O)Nc2nc3ccc(O)cc3s2)cc1`, the growth is 28.9%.

Turning to `COc1cc(-c2nc(SCCC(C)C)nc(Nc3ccc(S(N)(=O)=O)cc3)c2C#N)cc(OC)c1OC`, the growth was -0.242% (active).

`O=C(CSc1nc2ccc([N+](=O)[O-])cc2[nH]1)Nc1cccc(Cl)c1`: the growth is -19.6% (active).

`COc1ccc2nc3cc(Cl)ccc3c(Nc3ccc(O)cc3)c2c1`: the growth is 68.6%.

`O=C(OCc1ccc2c(Cl)cc(Cl)c(O)c2n1)N1CCN(C(=O)c2cc3cc(F)ccc3[nH]2)CC1`: the growth is 21.4%.

For the compound `COc1ccc(C(C(=O)O)c2ccc(OC)cc2)cc1`, the growth is 111%.

`O=C1COCCN1c1ccc(NCc2cn(Cc3ccc(F)cc3)c3ccccc23)cc1`: the growth was 41.7%.

For the compound `O=C(Nc1cc(-c2cccnc2)nc(NCCCN2CCOCC2)n1)c1cc(Br)cc(C(F)(F)F)c1`, the growth was 30.2%.

For the compound `CS(=O)(=O)c1cccnn1`, the growth is 97%.

For `C[C@]12CCc3c(ccc4cc(O)ccc34)[C@@H]1CC[C@H]2O`, the growth was 94.6%.

Take `CN(Cc1cccc(C(F)(F)F)c1)C(=O)[C@@H](CC(=O)N1CCC(N2CCCCC2)CC1)N1C(=O)[C@@H](N2C(=O)OC[C@@H]2c2ccccc2)[C@H]1/C=C/c1ccccc1`: the growth was 66.9%.
